Several values for one entry are separate records, joined by “and”; a condition that tells them apart may be missing. Equal entries are not always repeated. More than one record can exist for a structure, and the calls need not agree. Activity calls are given as the source filed them. How the source made its calls: active means hit-call score of the fitted dose curve at least 0.9, where 1 is the maximum; inactive means score below 0.9.
Experiments:
[1] = ATG_M_32_CIS: Attagene CIS-FACTORIAL HepG2 Assay for M32 Transcription Factor (Internal Marker) (AID 2282949); settings: HepG2 Attagene cis-factorial M32 reporter, mRNA; actives raise or lower the signal;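 further: background control marker of the multiplexed CIS panel rather than a real target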
Procedure, shortened: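 Fluorescent capillary electrophoresis peaks of HpaI-digested, FAM-labelled RT-PCR reporter products give the signal. Source: transiently transfected human liver HepG2 cells, 24 h after chemical dosing; bidirectional fitting against DMSO.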

[2] = ATG_M_06_CIS: Attagene CIS-FACTORIAL HepG2 Assay for M06 Transcription Factor (Internal Marker) (AID 2282950); settings: HepG2 Attagene CIS-FACTORIAL M06 internal marker reporter; actives raise or lower the signal
Procedure, shortened: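 HepG2 cells transiently transfected with cis-regulated multiple reporter transcription units were exposed to chemical for 24 h; reporter mRNA was quantified by RT-PCR, 6-FAM primer labelling, HpaI digestion and capillary electrophoresis, fitted bidirectionally against DMSO.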

[3] = target: Hypoxia-inducible factor 1-alpha (Homo sapiens) (UniProt Q16665); assay: ATG_HIF1a_CIS: Attagene CIS-FACTORIAL HepG2 Assay for human Hypoxia Inducible Factor 1 (HIF1A) (AID 2282951); settings: HepG2 Attagene cis-factorial HIF1a reporter transcription; actives raise or lower the signal
Procedure, shortened: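 Measures endogenous transcription-factor activity through cis-regulated reporter mRNA in HepG2. Cells dosed 24 h; transcripts quantified by RT-PCR with 6-FAM-labelled products separated by capillary electrophoresis; DMSO serves as negative control.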

[4] = target: Hepatocyte nuclear factor 6 (Homo sapiens) (UniProt Q9UBC0); assay: ATG_HNF6_CIS: Attagene CIS-FACTORIAL HepG2 Assay for human Hepatocyte Nuclear Factor 6 (HNF6) (AID 2282952); settings: HepG2 Attagene cis-factorial HNF6 reporter transcription; actives raise or lower the signal
Procedure, shortened: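 HepG2 cells transiently transfected with cis-element-driven multiple reporter transcription units, dosed 24 h; reporter mRNA quantified by RT-PCR, FAM primer extension, HpaI digestion and capillary electrophoresis; bidirectional fit versus DMSO baseline.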

[5] = ATG_MRE_CIS: Attagene CIS-FACTORIAL HepG2 Assay for human Metal Responsive Element (MRE) (AID 2282954); settings: HepG2 MRE cis-reporter transcription, Attagene multiplex; actives raise or lower the signal
Procedure, shortened: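 HepG2 cells transiently transfected with cis-element-driven reporter units; mRNA measured 24 h after dosing. Reporter transcripts quantified by RT-PCR, FAM labelling, HpaI digestion and capillary electrophoresis; bidirectional fit versus DMSO.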

[6] = ATG_PBREM_CIS: Attagene CIS-FACTORIAL HepG2 Assay for human Phenobarbital-responsive Enhancer Module (PBREM) (AID 2282955); settings: HepG2 PBREM cis-reporter, Attagene multiplexed transcription; actives raise or lower the signal
Procedure, shortened: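 Fluorescence of labelled reporter cDNA fragments, resolved by capillary electrophoresis, gives mRNA induction in transfected HepG2 cells treated for 24 h; DMSO serves as negative control and baseline.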

[7] = ATG_PXRE_CIS: Attagene CIS-FACTORIAL HepG2 Assay for human Pregnane X Receptor Element (PXRE) (AID 2282957); settings: HepG2 Attagene CIS-FACTORIAL PXRE reporter, mRNA; actives raise or lower the signal
Procedure, shortened: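 HepG2 cells transiently transfected with cis-regulated multiple reporter transcription units; endogenous factor activity measured as reporter mRNA 24 h after dosing. RT-PCR, fluorescent primer extension, HpaI digestion, capillary electrophoresis; bidirectional fit versus DMSO baseline.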

[8] = target: Transcription factor Sp1 (Homo sapiens) (UniProt P08047); assay: ATG_Sp1_CIS: Attagene CIS-FACTORIAL HepG2 Assay for human Specificity Protein 1 (Sp1) (AID 2282961); settings: HepG2 Sp1 cis-reporter transcription, actives raise or lower the signal
Procedure, shortened: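 Endogenous Sp1 activity was gauged in human liver HepG2 cells bearing transfected reporter units under a cis-regulating promoter. After 24 h dosing, reporter mRNA was quantified by RT-PCR with capillary electrophoresis, and activity fitted bidirectionally versus DMSO.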

[9] = target: Signal transducer and activator of transcription 3 (Homo sapiens) (UniProt P40763); assay: ATG_STAT3_CIS: Attagene CIS-FACTORIAL HepG2 Assay for human Signal Transducer and Activator of Transcription 3 (STAT3) (AID 2282963); settings: HepG2, Attagene cis-factorial STAT3 reporter transcription; actives raise or lower the signal
Procedure, shortened: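 HepG2 cells transiently transfected with multiple cis-element-driven reporter units report endogenous transcription factor activity. After 24 h compound exposure, reporter mRNA is measured by RT-PCR, 6-FAM labelling, HpaI digestion and capillary electrophoresis. Fitted bidirectionally versus DMSO.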

[10] = ATG_TA_CIS: Attagene CIS-FACTORIAL HepG2 Assay for human TA Basal Promoter (AID 2282964); settings: HepG2 Attagene CIS-factorial TA basal promoter reporter; actives raise or lower the signal
Procedure, shortened: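 HepG2 cells transiently transfected with multiplexed cis-promoter reporter units, dosed 24 h. Reporter mRNA measured by RT-PCR, 6-FAM labelling, HpaI digestion and capillary electrophoresis; bidirectional fit versus DMSO baseline, serving as background control.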

[11] = ATG_TCF_b_cat_CIS: Attagene CIS-FACTORIAL HepG2 Assay for human T-Cell-Factor with beta-catenin (TCF/b-cat) (AID 2282965); settings: HepG2 TCF/beta-catenin cis-reporter transcription, actives raise or lower the signal
Procedure, shortened: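 Cells of the HepG2 line carry transiently transfected reporter units whose promoters respond to endogenous factors. Twenty-four hours post-dosing, reporter mRNA induction is measured by fluorescent RT-PCR and capillary electrophoresis, with DMSO as baseline.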

[12] = ATG_TGFb_CIS: Attagene CIS-FACTORIAL HepG2 Assay for human Transforming Growth Factor (TGF) (AID 2282967); settings: HepG2 Attagene CIS TGFb reporter, mRNA transcription; actives raise or lower the signal
Procedure, shortened: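 HepG2 cells transiently transfected with cis-promoter-driven multiplexed reporter units; 24 h compound exposure. Reporter mRNA measured by RT-PCR, 6-FAM labeling, HpaI digestion and capillary electrophoresis; bidirectional fit versus DMSO baseline.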

[13] = ATG_VDRE_CIS: Attagene CIS-FACTORIAL HepG2 Assay for human Vitamin D Receptor Element (VDRE) (AID 2282968); settings: HepG2 VDRE cis-reporter transcription, actives raise or lower the signal
Procedure, shortened: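 Transiently transfected HepG2 cells carrying cis-regulated reporter transcription units were exposed for 24 h. Reporter mRNA was measured by RT-PCR with fluorescent labelling and capillary electrophoresis, and fitted in both directions against DMSO.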

[14] = target: Heat shock factor protein 1 (Homo sapiens) (UniProt Q00613); assay: ATG_HSE_CIS: Attagene CIS-FACTORIAL HepG2 Assay for human Heat Shock Transcription Factor 1 (HSE) (AID 2282953); settings: HepG2 HSE cis-reporter, Attagene RNA transcription; actives raise or lower the signal
Procedure, shortened: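 HepG2 cells transiently transfected with multiple reporter transcription units under cis-regulatory promoter control, measuring endogenous transcription factor activity. After 24 h chemical exposure, reporter mRNA quantified by RT-PCR, fluorescent labelling, HpaI digestion and capillary electrophoresis; bidirectional fit versus DMSO.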

[15] = target: Paired box protein Pax-6 (Homo sapiens) (UniProt P26367); assay: ATG_Pax6_CIS: Attagene CIS-FACTORIAL HepG2 Assay for human Paired Box 6 (PAX6) (AID 2282956); settings: HepG2 CIS-FACTORIAL PAX6 reporter transcription, RNA readout; actives raise or lower the signal
Procedure, shortened: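 HepG2 cells transiently transfected with cis-promoter-driven multiplexed reporter units sensing endogenous transcription factor activity; 24 h chemical exposure. Reporter mRNA quantified by RT-PCR, 6-FAM labelling, HpaI digestion and capillary electrophoresis; bidirectional fit versus DMSO baseline.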

[16] = ATG_PPRE_CIS: Attagene CIS-FACTORIAL HepG2 Assay for human Peroxisome Proliferator-activated Response Element (PPRE) (AID 2282958); settings: HepG2 PPRE cis-element reporter, Attagene transcription factor profiling; actives raise or lower the signal
Procedure, shortened: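 Cells are first transfected transiently with the multiplexed reporter library, then dosed for 24 h. Total RNA is reverse-transcribed, amplified, fluorescently end-labeled and HpaI-cut before capillary electrophoresis; activity is fitted bidirectionally against DMSO controls.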

[17] = ATG_RORE_CIS: Attagene CIS-FACTORIAL HepG2 Assay for human RAR-related Orphan Receptor Element (RORE) (AID 2282959); settings: HepG2 Attagene cis-factorial RORE reporter, mRNA; actives raise or lower the signal
Procedure, shortened: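 Cells were HepG2 carrying transfected cis-regulated reporter constructs, dosed for 24 hours. Total RNA was reverse-transcribed and reporter cDNA amplified, fluorescently labeled and sized by capillary electrophoresis. Activity was fitted bidirectionally relative to DMSO.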

[18] = ATG_Sox_CIS: Attagene CIS-FACTORIAL HepG2 Assay for human SRY-box transcription factor (SOX) (AID 2282960); settings: HepG2 Attagene cis-factorial SOX reporter, mRNA; actives raise or lower the signal
Procedure, shortened: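 Transient MRTU transfection of HepG2; 24 h compound incubation; TriZol RNA, oligo(dT) RT, PCR, 6-FAM primer extension, HpaI cut, CE. Bidirectional fit, DMSO = baseline.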

[19] = ATG_SREBP_CIS: Attagene CIS-FACTORIAL HepG2 Assay for human Sterol Regulatory Element Binding (SREBP) (AID 2282962); settings: HepG2 Attagene cis-factorial SREBP reporter, mRNA; actives raise or lower the signal
Procedure, shortened: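 HepG2 cells transiently transfected with multiplexed cis-promoter reporter units sensing endogenous transcription factors; reporter mRNA measured 24 h after dosing by RT-PCR, 6-FAM labeling, HpaI digestion and capillary electrophoresis. Bidirectional fit versus DMSO.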

[20] = ATG_TAL_CIS: Attagene CIS-FACTORIAL HepG2 Assay for human TAL Basal Promoter (AID 2282966); settings: HepG2 Attagene cis-factorial TAL promoter reporter; actives raise or lower the signal;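 further: background control endpoint measuring basal TAL promoter reporter mRNA not a specific factor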
Procedure, shortened: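 HepG2 cells were transiently transfected with promoter-driven multiplexed reporter units and dosed for 24 h. Reporter mRNA was measured by RT-PCR with capillary electrophoresis fluorescence; bidirectional fits used DMSO as baseline, serving as a background control.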

Measured: AC50

Chain of Transcription factor Sp1 (Homo sapiens) (P08047 whole entry, looked up): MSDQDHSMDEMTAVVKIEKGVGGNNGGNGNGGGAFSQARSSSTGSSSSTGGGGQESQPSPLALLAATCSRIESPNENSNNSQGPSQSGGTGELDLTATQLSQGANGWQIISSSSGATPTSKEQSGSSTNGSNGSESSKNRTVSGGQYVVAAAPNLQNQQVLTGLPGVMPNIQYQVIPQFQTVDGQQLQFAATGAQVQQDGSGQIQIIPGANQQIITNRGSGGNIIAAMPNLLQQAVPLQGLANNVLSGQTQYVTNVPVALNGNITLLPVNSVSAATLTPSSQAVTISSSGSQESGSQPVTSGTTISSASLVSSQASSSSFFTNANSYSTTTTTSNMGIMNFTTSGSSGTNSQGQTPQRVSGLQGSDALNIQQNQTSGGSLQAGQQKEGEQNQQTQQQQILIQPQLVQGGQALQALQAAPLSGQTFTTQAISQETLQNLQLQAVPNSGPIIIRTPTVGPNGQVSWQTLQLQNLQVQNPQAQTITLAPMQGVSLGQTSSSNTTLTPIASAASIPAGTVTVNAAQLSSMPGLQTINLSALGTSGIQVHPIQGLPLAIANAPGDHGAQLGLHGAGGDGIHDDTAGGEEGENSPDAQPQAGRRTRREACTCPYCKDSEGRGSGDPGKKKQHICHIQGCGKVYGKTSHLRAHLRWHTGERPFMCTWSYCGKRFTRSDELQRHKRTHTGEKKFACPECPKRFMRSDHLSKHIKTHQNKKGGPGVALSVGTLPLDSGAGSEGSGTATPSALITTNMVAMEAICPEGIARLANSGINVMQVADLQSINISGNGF
Chain of Paired box protein Pax-6 (Homo sapiens) (P26367 whole entry, looked up): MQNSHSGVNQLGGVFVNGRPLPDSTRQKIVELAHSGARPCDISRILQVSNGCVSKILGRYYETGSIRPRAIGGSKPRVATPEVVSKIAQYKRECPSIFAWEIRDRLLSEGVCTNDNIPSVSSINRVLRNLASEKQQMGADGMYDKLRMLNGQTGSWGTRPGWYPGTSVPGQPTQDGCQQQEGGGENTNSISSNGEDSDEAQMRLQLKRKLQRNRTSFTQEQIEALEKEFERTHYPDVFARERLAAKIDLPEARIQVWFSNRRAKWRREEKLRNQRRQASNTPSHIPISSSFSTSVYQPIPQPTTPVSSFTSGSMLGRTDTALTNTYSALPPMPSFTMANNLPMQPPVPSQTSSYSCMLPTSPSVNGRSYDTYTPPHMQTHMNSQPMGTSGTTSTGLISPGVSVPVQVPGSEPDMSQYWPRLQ
Chain of Hypoxia-inducible factor 1-alpha (Homo sapiens) (Q16665 whole entry, looked up): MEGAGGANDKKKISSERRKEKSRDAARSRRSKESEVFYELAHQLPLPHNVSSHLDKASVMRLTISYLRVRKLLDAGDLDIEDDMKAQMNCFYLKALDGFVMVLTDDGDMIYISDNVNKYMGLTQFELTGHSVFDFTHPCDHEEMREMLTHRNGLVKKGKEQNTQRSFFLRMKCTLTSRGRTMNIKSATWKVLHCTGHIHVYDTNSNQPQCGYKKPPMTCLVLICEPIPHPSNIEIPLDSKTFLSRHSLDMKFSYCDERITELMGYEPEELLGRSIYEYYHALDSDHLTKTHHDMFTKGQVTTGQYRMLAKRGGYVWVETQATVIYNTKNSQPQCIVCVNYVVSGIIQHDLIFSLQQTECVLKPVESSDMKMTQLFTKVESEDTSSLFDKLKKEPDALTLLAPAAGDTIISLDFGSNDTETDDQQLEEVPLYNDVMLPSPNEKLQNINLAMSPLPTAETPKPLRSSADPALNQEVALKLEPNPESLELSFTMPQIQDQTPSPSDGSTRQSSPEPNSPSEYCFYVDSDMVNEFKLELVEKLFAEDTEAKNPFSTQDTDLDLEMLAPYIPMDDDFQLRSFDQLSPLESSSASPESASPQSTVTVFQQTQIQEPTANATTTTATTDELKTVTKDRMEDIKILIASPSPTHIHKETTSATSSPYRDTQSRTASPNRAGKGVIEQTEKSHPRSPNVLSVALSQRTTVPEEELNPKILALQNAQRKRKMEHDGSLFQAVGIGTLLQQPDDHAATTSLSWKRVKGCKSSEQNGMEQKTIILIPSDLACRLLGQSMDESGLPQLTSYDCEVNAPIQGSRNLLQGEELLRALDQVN
Chain of Heat shock factor protein 1 (Homo sapiens) (Q00613 whole entry, looked up): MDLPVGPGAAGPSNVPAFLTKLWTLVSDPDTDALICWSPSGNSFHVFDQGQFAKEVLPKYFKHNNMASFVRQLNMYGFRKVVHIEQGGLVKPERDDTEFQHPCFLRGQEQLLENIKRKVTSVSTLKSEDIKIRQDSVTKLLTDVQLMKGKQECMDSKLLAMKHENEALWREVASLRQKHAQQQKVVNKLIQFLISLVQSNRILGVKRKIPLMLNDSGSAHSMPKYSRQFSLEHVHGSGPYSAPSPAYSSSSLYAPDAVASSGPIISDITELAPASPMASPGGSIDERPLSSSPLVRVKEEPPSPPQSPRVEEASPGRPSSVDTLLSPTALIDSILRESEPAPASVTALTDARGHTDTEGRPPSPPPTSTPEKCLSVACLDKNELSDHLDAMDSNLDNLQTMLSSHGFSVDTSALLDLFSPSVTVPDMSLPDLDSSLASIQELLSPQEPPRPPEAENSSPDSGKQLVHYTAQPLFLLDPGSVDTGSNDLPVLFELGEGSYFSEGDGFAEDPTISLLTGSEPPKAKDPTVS
Chain of Hepatocyte nuclear factor 6 (Homo sapiens) (Q9UBC0 whole entry, looked up): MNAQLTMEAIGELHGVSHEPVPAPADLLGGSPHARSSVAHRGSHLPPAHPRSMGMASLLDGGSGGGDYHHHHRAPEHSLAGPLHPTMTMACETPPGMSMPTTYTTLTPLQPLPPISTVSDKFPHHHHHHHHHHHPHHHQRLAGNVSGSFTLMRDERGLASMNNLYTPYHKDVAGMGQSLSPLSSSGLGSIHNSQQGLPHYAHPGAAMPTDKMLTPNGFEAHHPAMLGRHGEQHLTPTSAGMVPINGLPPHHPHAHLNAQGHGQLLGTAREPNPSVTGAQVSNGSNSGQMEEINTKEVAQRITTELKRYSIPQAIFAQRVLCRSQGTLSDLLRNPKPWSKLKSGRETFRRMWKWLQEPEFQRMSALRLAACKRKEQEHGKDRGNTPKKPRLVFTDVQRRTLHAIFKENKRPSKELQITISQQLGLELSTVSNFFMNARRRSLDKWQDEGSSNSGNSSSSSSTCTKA
Chain of Signal transducer and activator of transcription 3 (Homo sapiens) (P40763 whole entry, looked up): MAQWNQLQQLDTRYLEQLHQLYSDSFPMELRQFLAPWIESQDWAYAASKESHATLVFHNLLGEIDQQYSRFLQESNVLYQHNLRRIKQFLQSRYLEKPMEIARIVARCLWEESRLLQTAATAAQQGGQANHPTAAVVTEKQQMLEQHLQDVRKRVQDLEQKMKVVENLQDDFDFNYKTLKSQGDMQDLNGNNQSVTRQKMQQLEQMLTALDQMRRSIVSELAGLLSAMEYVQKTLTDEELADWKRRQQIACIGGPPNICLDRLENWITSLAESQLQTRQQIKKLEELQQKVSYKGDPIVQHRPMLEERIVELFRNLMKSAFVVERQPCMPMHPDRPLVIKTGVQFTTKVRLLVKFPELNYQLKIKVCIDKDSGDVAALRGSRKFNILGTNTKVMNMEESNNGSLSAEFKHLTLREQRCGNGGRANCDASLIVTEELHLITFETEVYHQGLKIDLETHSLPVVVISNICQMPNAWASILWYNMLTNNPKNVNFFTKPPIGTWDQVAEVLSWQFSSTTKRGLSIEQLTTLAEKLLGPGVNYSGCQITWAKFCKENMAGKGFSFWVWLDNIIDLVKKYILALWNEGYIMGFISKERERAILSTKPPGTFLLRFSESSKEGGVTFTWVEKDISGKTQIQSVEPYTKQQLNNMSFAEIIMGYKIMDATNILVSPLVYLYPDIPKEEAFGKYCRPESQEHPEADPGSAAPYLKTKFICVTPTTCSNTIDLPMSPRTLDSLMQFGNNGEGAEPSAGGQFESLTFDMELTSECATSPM

CN(C)c1ccc(C(=C2C=CC(=[N+](C)C)C=C2)c2ccccc2)cc1
inactive: [1] | [2] | [3] | [4] | [6] | [7] | [8] | [9] | [10] | [12]
active: [4] 8.34 µM | [5] 1.46 µM and 1.3 µM | [8] 1.43 µM | [10] 0.752 µM | [11] 2.07 µM and 2.43 µM | [12] 1.85 µM | [13] 1.82 µM and 1.3 µM

O=C(O)c1cccc(C(=O)O)n1
not listed: [12]
inactive: all other assays above

CCOC(=O)CN[C@@H](C(=O)N1CC[C@H]1C(=O)NCc1ccc(/C(N)=N/O)cc1)C1CCCCC1
inactive: all assays above

O=C1OC2(c3ccccc31)c1cc(I)c(O)c(I)c1Oc1c2cc(I)c(O)c1I
active: [3] 21.2 µM and 34.4 µM | [5] 36.3 µM and 35.2 µM | [6] 21 µM and 18.6 µM | [15] 37.6 µM | [7] 12.8 µM and 4.37 µM and 8.03 µM | [17] 34.5 µM and 28.1 µM | [12] 93.8 µM | [13] 20.4 µM and 23.8 µM and 22 µM
inactive: [1] | [2] | [3] | [4] | [14] | [5] | [6] | [15] | [17] | [8] | [19] | [9] | [10] | [11] | [20] | [12]

CCOC=C(C(=O)OCC)C(=O)OCC
active: [7] 27.6 µM
not listed: [20]
inactive: all other assays above

Cc1ccc(C)c(S(=O)(=O)O)c1
inactive: all assays above

Reference: PubChem BioAssay (EPA / NIEHS)
